Test results published in PubChem BioAssay AID1159580 (chemical genetic matrix, 2015).
The whole screen tested about 5,500 compounds, of which about 2,000 (36%) were called active. Another 18% or so got no clear call; they are omitted. No stated cut-off is given here; in the data, active means normalized growth mostly below about 0.91 (no sharp cut-off); inconclusive means no clear call, values can overlap the other calls; inactive means mostly above about 0.92. Some of the results follow.

Assay: chemical genetic growth profiling, strain panel (AID 1159580);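 further: tested at 20 µM; growth read once vehicle control cultures reached saturation at 30 °C; 1 = growth at the plate median or of vehicle wells; lower values mean less growth of the strain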
Settings: growth OD

Measured: normalized growth

C[C@@H]1CC[C@@]2(OC1)OC1C(O)C3C4CC[C@H]5C[C@H](O[C@@H]6O[C@H](CO)[C@H](O[C@@H]7O[C@H](CO)[C@@H](O)[C@H](O[C@@H]8OC[C@@H](O)[C@H](O)[C@H]8O)[C@H]7O[C@@H]7O[C@H](CO)[C@H](O)[C@H](O[C@@H]8O[C@H](CO)[C@@H](O)[C@H](O)[C@H]8O)[C@H]7O)[C@H](O)[C@H]6O)[C@H](O)C[C@]5(C)C4CC[C@]3(C)C1[C@@H]2C (stereo partly specified)
inactive: S. cerevisiae deletion strains, locus YKL160W, strain elf1, active compounds read low 1.01 | S. cerevisiae deletion strains, locus YKR026C, strain gcn3, active compounds read low 1.03 | S. cerevisiae deletion strains, locus YKR091W, strain srl3, active compounds read low 1.02 | S. cerevisiae deletion strains, locus YLL001W, strain dnm1, active compounds read low 0.962 | S. cerevisiae deletion strains, locus YLL026W, active compounds read low 1.01 | S. cerevisiae deletion strains, locus YLL041C, strain sdh2, active compounds read low 1.02 | S. cerevisiae deletion strains, locus YLR027C, strain aat2, active compounds read low 1.01 | S. cerevisiae deletion strains, locus YLR221C, strain rsa3, active compounds read low 0.926 | S. cerevisiae deletion strains, locus YLR258W, strain gsy2, active compounds read low 1.02 | S. cerevisiae deletion strains, locus YLR320W, strain mms22, active compounds read low 0.985 | S. cerevisiae deletion strains, locus YLR342W, strain FKS1, active compounds read low 0.991 | S. cerevisiae deletion strains, locus YLR357W, strain rsc2, active compounds read low 0.875 | S. cerevisiae deletion strains, locus YLR370C, strain arc18, active compounds read low 1.02 | S. cerevisiae deletion strains, locus YLR384C, strain iki3, active compounds read low 1.04 | S. cerevisiae deletion strains, locus YML120C, strain ndi1, active compounds read low 0.925 | S. cerevisiae deletion strains, locus YMR058W, strain fet3, active compounds read low 1.01 | S. cerevisiae deletion strains, locus YMR125W, strain sto1, active compounds read low 1.03 | S. cerevisiae deletion strains, locus YMR129W, active compounds read low 1.03 | S. cerevisiae deletion strains, locus YMR205C, strain PFK2, active compounds read low 0.977 | S. cerevisiae deletion strains, locus YNL071W, strain lat1, active compounds read low 1.03 | S. cerevisiae deletion strains, locus YNL209W, strain ssb2, active compounds read low 1.03 | S. cerevisiae deletion strains, locus YNL248C, strain rpa49, active compounds read low 1.02 | S. cerevisiae deletion strains, locus YNL322C, strain KRE1 (second series), active compounds read low 1.04 | S. cerevisiae deletion strains, locus YNR049C, strain mso1, active compounds read low 1.03 | S. cerevisiae deletion strains, locus YOR001W, strain rrp6, active compounds read low 0.939 | S. cerevisiae deletion strains, locus YOR070C, strain gyp1, active compounds read low 1.02 | S. cerevisiae deletion strains, locus YOR080W, strain dia2, active compounds read low 1.04 | S. cerevisiae deletion strains, locus YOR083W, strain WHI5, active compounds read low 0.974 | S. cerevisiae deletion strains, locus YOR106W, strain vam3, active compounds read low 0.919 | S. cerevisiae deletion strains, locus YOR265W, strain rbl2, active compounds read low 1.04 | S. cerevisiae deletion strains, locus YOR270C, strain vph1, active compounds read low 0.99 | S. cerevisiae deletion strains, locus YOR290C, strain snf2, active compounds read low 0.964 | S. cerevisiae deletion strains, locus YPL051W, strain arl3, active compounds read low 0.95 | S. cerevisiae deletion strains, locus YPL078C, strain atp4, active compounds read low 0.968 | S. cerevisiae deletion strains, locus YPL240C, strain hsp82, active compounds read low 1
active: S. cerevisiae deletion strains, locus YJR043C, strain POL32, active compounds read low 0.0654 | S. cerevisiae deletion strains, locus YJR066W, strain TOR1, active compounds read low -0.00057 | S. cerevisiae deletion strains, locus YKL009W, strain mrt4, active compounds read low 0.0811 | S. cerevisiae deletion strains, locus YKL068W, active compounds read low 0.0538 | S. cerevisiae deletion strains, locus YKL085W, strain MDH1 (second series), active compounds read low 0.0597 | S. cerevisiae deletion strains, locus YKL085W, strain MDH1, active compounds read low 0.0597 | S. cerevisiae deletion strains, locus YKR001C, strain vps1, active compounds read low 0.0628 | S. cerevisiae deletion strains, locus YLR039C, strain RIC1, active compounds read low 0.0908 | S. cerevisiae deletion strains, locus YLR058C, strain SHM2, active compounds read low 0.0509 | S. cerevisiae deletion strains, locus YLR102C, strain apc9, active compounds read low 0.0549 | S. cerevisiae deletion strains, locus YLR113W, strain HOG1, active compounds read low 0.124 | S. cerevisiae deletion strains, locus YLR262C, strain YPT6 (second series), active compounds read low 0.598 | S. cerevisiae deletion strains, locus YLR262C, strain YPT6, active compounds read low 0.112 | S. cerevisiae deletion strains, locus YLR268W, strain sec22, active compounds read low 0.0616 | S. cerevisiae deletion strains, locus YLR371W, strain rom2, active compounds read low 0.0571 | S. cerevisiae deletion strains, locus YLR418C, strain cdc73, active compounds read low 0.0973 | S. cerevisiae deletion strains, locus YML016C, strain PPZ1, active compounds read low 0.0492 | S. cerevisiae deletion strains, locus YML032C, strain rad52, active compounds read low 0.0633 | S. cerevisiae deletion strains, locus YML124C, strain tub3, active compounds read low 0.0557 | S. cerevisiae deletion strains, locus YMR078C, strain ctf18, active compounds read low 0.064 | S. cerevisiae deletion strains, locus YMR223W, strain ubp8, active compounds read low 0.0562 | S. cerevisiae deletion strains, locus YMR263W, strain SAP30, active compounds read low 0.055 | S. cerevisiae deletion strains, locus YMR307W, strain GAS1, active compounds read low 0.13 | S. cerevisiae deletion strains, locus YNL067W, strain RPL9B, active compounds read low 0.0474 | S. cerevisiae deletion strains, locus YNL153C, strain GIM3, active compounds read low 0.0551 | S. cerevisiae deletion strains, locus YNL183C, strain NPR1, active compounds read low -0.00129 | S. cerevisiae deletion strains, locus YNL233W, strain BNI4, active compounds read low 0.0568 | S. cerevisiae deletion strains, locus YNL250W, strain rad50, active compounds read low 0.0602 | S. cerevisiae deletion strains, locus YNL271C, strain bni1, active compounds read low 0.0573 | S. cerevisiae deletion strains, locus YNL298W, strain CLA4, active compounds read low 0.0588 | S. cerevisiae deletion strains, locus YNL307C, strain MCK1, active compounds read low 0.063 | S. cerevisiae deletion strains, locus YNR052C, strain pop2, active compounds read low 0.0596 | S. cerevisiae deletion strains, locus YOL006C, strain TOP1, active compounds read low 0.131 | S. cerevisiae deletion strains, locus YOL012C, strain htz1 0.172 | S. cerevisiae deletion strains, locus YOL147C, strain pex11, active compounds read low 0.0607 | S. cerevisiae deletion strains, locus YOR061W, strain CKA2, active compounds read low 0.0464 | S. cerevisiae deletion strains, locus YOR069W, strain VPS5, active compounds read low 0.05 | S. cerevisiae deletion strains, locus YOR136W, strain idh2, active compounds read low 0.0668 | S. cerevisiae deletion strains, locus YOR144C, strain elg1, active compounds read low 0.0588 | S. cerevisiae deletion strains, locus YOR184W, strain ser1, active compounds read low 0.0693 | S. cerevisiae deletion strains, locus YOR231W, strain MKK1, active compounds read low 0.0965 | S. cerevisiae deletion strains, locus YOR316C, strain cot1, active compounds read low 0.0539 | S. cerevisiae deletion strains, locus YPL106C, strain sse1, active compounds read low 0.671 | S. cerevisiae deletion strains, locus YPL241C, strain CIN2, active compounds read low 0.0482 | S. cerevisiae deletion strains, locus YPL256C, strain CLN2, active compounds read low 0.109 | S. cerevisiae deletion strains, locus YPR119W, strain clb2, active compounds read low 0.0604 | S. cerevisiae deletion strains, locus YPR141C, strain kar3, active compounds read low 0.0605 | S. cerevisiae deletion strains, locus YPR163C, strain tif3, active compounds read low 0.0646 | S. cerevisiae deletion strains, locus YPR167C, strain met16, active compounds read low 0.0578 | S. cerevisiae deletion strains, strain wtn01, active compounds read low 0.0611 | S. cerevisiae strains, strain wild type, active compounds read low 0.0496
